According to PubChem BioAssay:
Activity calls are given as the source filed them. Unless noted, how the calls were made is not given here.

Assays:
[1] = compound effects on lung adenocarcinoma cell viability – A549, calcein-AM fluorescence, 48 h, basal, profiling panel (AID 1162); conditions: higher = more signal; further: test concentration not given here
[2] = compound effects on differentiated 3T3-L1 adipocyte viability – cell-based, 3T3-L1 adipocytes, calcein-AM fluorescence, 48 h, basal, profiling panel (AID 1163); conditions: 3T3-L1 adipocytes viability, higher = more signal; further: test concentration not given here
[3] = compound effects on hepatocellular carcinoma cell viability – HepG2, calcein-AM fluorescence, 48 h, basal, profiling panel (AID 1164); conditions: higher = more signal; further: test concentration not given here
[4] = compound effects on multiple myeloma cell viability – MM1S, calcein-AM fluorescence, 48 h, basal, profiling panel (AID 1165); conditions: higher = more signal; further: test concentration not given here
[5] = calcein-AM signal in unstimulated myeloma cells – cell-based, calcein-AM fluorescence, 48 h, PK04 Diversity Set, profiling panel (AID 1166); conditions: RPMI8226 myeloma viability, higher = more signal;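 further: cells grown under basal conditions without added stimulus; test concentration not given here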
[6] = JC-1 mitochondrial signal, unstimulated HepG2 cells – cell-based, JC-1 fluorescence, 24 h, 100 nL compound, profiling panel (AID 1167); conditions: HepG2 mitochondrial potential, higher = more signal; further: test concentration not given here
[7] = JC-1 mitochondrial signal, unstimulated adipocytes – cell-based, JC-1 fluorescence, 3T3-L1 adipocytes, 24 h, 100 nL compound, profiling panel (AID 1168); conditions: JC-1 mitochondrial fluorescence, higher = more signal, called active from +8 up or from −8 down; further: test concentration not given here
[8] = JC-1 mitochondrial signal, unstimulated myeloma cells – cell-based, JC-1 fluorescence, RPMI8226, 24 h, 100 nL compound, profiling panel (AID 1169); conditions: JC-1 mitochondrial potential fluorescence, higher = more signal; further: test concentration not given here
[9] = JC-1 mitochondrial signal, unstimulated MM1S myeloma – cell-based, JC-1 fluorescence, 24 h, 100 nL compound, profiling panel (AID 1170); conditions: MM1S mitochondrial potential, higher = more signal; further: test concentration not given here
[10] = resazurin metabolic signal in A549 cells – cell-based, resazurin fluorescence, 24 h, PK04 Diversity Set, profiling panel (AID 1171); conditions: A549 viability, higher = more signal, called active from +8 up or from −8 down; further: test concentration not given here
[11] = resazurin metabolic signal in HepG2 cells – cell-based, resazurin fluorescence, 24 h, PK04 Diversity Set, profiling panel (AID 1172); conditions: HepG2 viability, higher = more signal; further: test concentration not given here
[12] = budding yeast growth changes without added modifier – OD600, strain BY4716, 24 h, basal condition, primary screen (AID 1173); conditions: S. cerevisiae BY4716 growth, OD600, 24 h; higher = more signal, called active from +8 up or from −8 down
[13] = viability profiling in MM1S myeloma cells – cell-based, resazurin fluorescence, basal, 24 h, PK04 Diversity Set, profiling panel (AID 1174); conditions: higher = more signal, called active from +8 up or from −8 down; further: test concentration not given here
[14] = molecular target: Dihydroorotate dehydrogenase (quinone), mitochondrial (Plasmodium falciparum (isolate 3D7)) (UniProt Q08210); assay: inhibition of P. falciparum DHODH – biochemical, C-terminal His tag, absorbance 600 nm, primary screen (AID 1175); conditions: PfDHODH enzyme, DCIP absorbance 600 nm; higher = more signal, called active from +8 up or from −8 down;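 further: recombinant parasite enzyme with a five histidine tag at its C terminus; test concentration not given here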
Chain of Dihydroorotate dehydrogenase (quinone), mitochondrial (Plasmodium falciparum (isolate 3D7)) (Q08210 whole entry, looked up): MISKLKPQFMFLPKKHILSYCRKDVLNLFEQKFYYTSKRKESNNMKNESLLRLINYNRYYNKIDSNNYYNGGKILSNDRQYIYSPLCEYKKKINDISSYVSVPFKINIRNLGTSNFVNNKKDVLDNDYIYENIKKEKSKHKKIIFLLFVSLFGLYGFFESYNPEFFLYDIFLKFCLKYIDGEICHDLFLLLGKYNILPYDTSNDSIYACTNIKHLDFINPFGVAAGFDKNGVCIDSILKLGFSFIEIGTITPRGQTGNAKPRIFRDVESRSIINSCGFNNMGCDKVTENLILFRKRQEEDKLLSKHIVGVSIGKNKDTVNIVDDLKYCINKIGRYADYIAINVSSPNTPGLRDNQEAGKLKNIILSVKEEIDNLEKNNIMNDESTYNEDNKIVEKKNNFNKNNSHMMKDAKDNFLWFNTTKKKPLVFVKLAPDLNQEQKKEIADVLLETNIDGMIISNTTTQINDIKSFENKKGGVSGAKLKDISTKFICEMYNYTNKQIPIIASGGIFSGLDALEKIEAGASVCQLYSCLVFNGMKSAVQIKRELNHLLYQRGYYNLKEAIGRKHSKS

[15] = inhibition of PAO1 biofilm formation – strain PAO1, LB-PBS medium, absorbance 600 nm, primary screen (AID 1176); further: test concentration not given here; conditions: P. aeruginosa PAO1 growth/biofilm, A600, 12 h; higher = more signal
[16] = growth modulation of vineyard yeast isolate – strain RM11-1a, OD600, basal, 24 h, primary screen (AID 1177);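 further: cultures grown under basal conditions with no added stressor; test concentration not given here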; conditions: S. cerevisiae RM11-1a growth, OD600, 24 h; higher = more signal, called active from +8 up or from −8 down
[17] = growth of efflux-deficient E. coli DRC39 – strain DRC39, OD650, 24 h, E. coli filamentation inducers, primary screen (AID 1178);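 further: growth measured as culture turbidity by optical density at 650 nm; test concentration not given here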; conditions: E. coli DRC39 acrAB, higher = more signal, called active from +8 up or from −8 down
[18] = growth of efflux-deficient E. coli DRC39 – strain DRC39, OD650, 48 h, E. coli filamentation inducers, primary screen (AID 1179);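 further: screen aims at cell division blockers that make cells filament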; conditions: E. coli DRC39 delta-acrAB growth, higher = more signal, called active from +8 up or from −8 down
[19] = viability profiling in RPMI8226 myeloma cells – cell-based, resazurin fluorescence, basal, 24 h, PK04 Diversity Set, profiling panel (AID 1180); conditions: higher = more signal;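 further: RPMI8826 multiple myeloma cell line at 5000 cells per well; test concentration not given here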
[20] = molecular target: E3 ubiquitin-protein ligase XIAP (Homo sapiens) (UniProt P98170); assay: small molecules binding XIAP protein – biophysical, small-molecule microarray, fluorescence 635 nm, primary screen (AID 1181); conditions: higher = more signal;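 further: score merges 667 nm emission and signal to noise over triplicate slides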
Chain of E3 ubiquitin-protein ligase XIAP (Homo sapiens) (P98170 whole entry, looked up): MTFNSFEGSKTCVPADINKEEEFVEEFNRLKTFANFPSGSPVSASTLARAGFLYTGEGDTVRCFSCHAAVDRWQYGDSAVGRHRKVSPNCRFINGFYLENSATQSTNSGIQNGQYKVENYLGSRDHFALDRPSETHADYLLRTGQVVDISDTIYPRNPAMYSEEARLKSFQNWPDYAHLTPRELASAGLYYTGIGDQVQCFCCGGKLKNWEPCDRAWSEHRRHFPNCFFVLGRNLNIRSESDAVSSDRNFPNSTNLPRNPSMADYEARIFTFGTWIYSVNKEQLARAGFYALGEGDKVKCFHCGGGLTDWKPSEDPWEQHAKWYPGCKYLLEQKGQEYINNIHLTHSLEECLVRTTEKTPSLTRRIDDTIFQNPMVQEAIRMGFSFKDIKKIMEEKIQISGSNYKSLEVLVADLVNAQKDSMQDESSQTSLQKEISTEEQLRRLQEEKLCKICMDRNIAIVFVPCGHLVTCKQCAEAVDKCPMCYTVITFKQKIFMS

| Compound | z-score [1] | z-score [2] | z-score [3] | z-score [4] | z-score [5] | z-score [6] | z-score [7] | z-score [8] | z-score [9] | z-score [10] | z-score [11] | z-score [12] | z-score [13] | composite z-score [14] | z-score [15] | z-score [16] | z-score [17] | z-score [18] | z-score [19] | composite z-score [20] |
| --- | --- | --- | --- | --- | --- | --- | --- | --- | --- | --- | --- | --- | --- | --- | --- | --- | --- | --- | --- | --- |
| O=C(NCc1ccccc1)[C@@H]1c2ccccc2C(=O)N(Cc2ccc(OC(F)(F)F)cc2)[C@H]1c1ccc(CO)cc1 | 1.29 | 0.711 | 0.77 | -0.279 | 0.473 | 2.44 | -0.602 (inactive) | -0.728 | 0.809 | 1.39 (inactive) | 0.299 | -0.103 (inactive) | 0.61 (inactive) | -0.197 (inactive) | -0.109 (inactive) | -0.486 (inactive) | 0.822 (inactive) | 0.387 (inactive) | 1.5 | 0.371 |
| COCCOC(=O)N1C(=O)[C@@]2(c3ccccc31)[C@H](C(=O)N1CCN(c3ncccn3)CC1)[C@H]1C(=O)O[C@H](c3ccccc3)[C@H](c3ccccc3)N1[C@@H]2c1ccccc1OCCO | 1.14 | 0.549 | -0.0577 | 0.0079 | -0.203 | -0.195 | 0.204 (inactive) | -0.248 | -0.742 | -0.166 (inactive) | -0.482 | 1.76 (inactive) | -0.684 (inactive) | -1.35 (inactive) | 3.3 (inactive) | 2.04 (inactive) | 0.858 (inactive) | 0.611 (inactive) | 1.69 | -0.0095 |
| O=C1N(CCS(=O)(=O)c2ccccc2)c2ccccc2C[C@]12N=C(c1ccc(OCCCO)cc1)O[C@@H]2c1ccccc1 | -0.982 | 0.0009 | 0.207 | -0.967 | -2.48 | -0.484 | 1.07 (inactive) | -0.687 | -0.242 | -1.37 (inactive) | -0.285 | 0.376 (inactive) | -2.11 (inactive) | -2.58 (inactive) | 0.575 (inactive) | 2.74 (inactive) | 0.39 (inactive) | -0.0504 (inactive) | -0.885 | 0.311 |
| CO[C@H]1O[C@H](CO)[C@@H](OC(=O)Nc2ccc3c(c2)OCO3)[C@H](OC(=O)Nc2ccccc2-c2ccccc2)[C@H]1OC(=O)Nc1ccccc1-c1ccccc1 | -3.97 | 0.548 | -3.71 | -3.34 | -2.72 | 0.0319 | 2.04 (inactive) | -0.819 | -1.76 | -3.84 (inactive) | -2.5 | 2.05 (inactive) | -2.94 (inactive) | 0.656 (inactive) | 0.553 (inactive) | 4.05 (inactive) | 0.335 (inactive) | -0.303 (inactive) | -2.63 | 0.441 |
| COCCOC(=O)N1C(=O)[C@@]2(c3cc(C#CCCO)ccc31)[C@H](C(N)=O)[C@H]1C(=O)O[C@H](c3ccccc3)[C@H](c3ccccc3)N1[C@@H]2c1ccccc1OCCO | -0.21 | -0.0387 | -0.16 | -1.87 | -2.92 | -0.529 | 0.181 (inactive) | -0.821 | -1.47 | -0.191 (inactive) | -0.231 | 1.11 (inactive) | -2.76 (inactive) | 0.754 (inactive) | 0.594 (inactive) | 2.34 (inactive) | 0.354 (inactive) | 0.449 (inactive) | -1.95 | -0.124 |
| O=C1C[C@@](C(=O)O)(c2ccc([N+](=O)[O-])cc2)[C@@H](c2ccc(CO)cc2)N1C1CCCCC1 | 0.903 | -0.0886 | -0.28 | -1.43 | -2.67 | 0.969 | -1.22 (inactive) | -0.145 | -0.247 | 0.361 (inactive) | -0.562 | 0.408 (inactive) | -0.544 (inactive) | -0.0999 (inactive) | -0.0123 (inactive) | 1.3 (inactive) | 0.576 (inactive) | -0.199 (inactive) | 0.0311 | -0.193 |
| O=C1C2C=CC(C(O)c3c(F)cccc3Cl)N(Nc3ccc([N+](=O)[O-])cc3)C2C(=O)N1c1ccccc1 (stereo not given) | -1 | -0.0012 | -0.645 | 0.19 | -1.09 | -1.14 | -1.26 (inactive) | -0.209 | -0.542 | 0.372 (inactive) | -0.0492 | 0.615 (inactive) | -0.396 (inactive) | 0.406 (inactive) | 0.685 (inactive) | 0.378 (inactive) | -0.333 (inactive) | -0.194 (inactive) | 0.278 | -0.357 |
| CCOC(=O)C[C@H]1[C@H](OC(=O)c2cc3ccccc3oc2=O)[C@@H](NC(=O)CC(C)C)c2cc(OCCCO)ccc2N1C(=O)Cc1ccc(OC)cc1 | 0.746 | 0.967 | 0.535 | 0.12 | 0.28 | 0.433 | -0.119 (inactive) | 0.421 | 0.328 | -0.546 (inactive) | -0.74 | -0.628 (inactive) | -0.233 (inactive) | -0.144 (inactive) | -0.423 (inactive) | -0.746 (inactive) | -0.715 (inactive) | -1.18 (inactive) | -0.72 | -0.284 |
| NC(=O)NCC#Cc1ccc2c(c1)[C@]1(C(=O)N2)[C@H](c2ccc(OCCO)cc2)N2[C@H](c3ccccc3)[C@H](c3ccccc3)OC(=O)[C@H]2[C@@H]1C(=O)O | -0.295 | 1.09 | -0.21 | -1.9 | 0.111 | -1.9 | -0.469 (inactive) | -0.278 | -1.08 | 0.253 (inactive) | -0.983 | -0.434 (inactive) | 0.117 (inactive) | -0.996 (inactive) | 1.01 (inactive) | -0.264 (inactive) | 0.427 (inactive) | -0.533 (inactive) | 0.15 | -0.0013 |
